The target in assay [1] is bovine Gamma-Aminobutyric Acid Type A Receptor Agonist (GABAR Agonist), GABRA1 (gene 780973) (UniProt P08219). The assay is described as follows: NVS_LGIC_bGABAR_Agonist: NovaScreen (NVS) Ligand-Gated Ion Channel Assay for bovine Gamma-Aminobutyric Acid Type A Receptor Agonist (GABAR Agonist) (AID 2283338). Summed up: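 Radioligand binding to bovine cerebellar membranes in agonist format, read by filter-based scintillation counting after 1 h. Primary screen in duplicate at 25 uM, with actives followed in concentration series. Gain of signal versus DMSO.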

Assay [2] can be described thus: NVS_IC_rCaDHPRCh_L: NovaScreen (NVS) Ion Channel Assay for rat Calcium Channel, Type L, Dihydropyridine Site (CaDHPRCh_L) (AID 2283320). Summed up: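 Rat cortex membrane preparation; dihydropyridine-site radioligand displacement read 1 h post-dose by filtration and scintillation. Primary single-point screen 25 uM in duplicate, then concentration series to 50 uM maximum; DMSO as negative control.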

Assay [3] deals with Sodium channel protein type 1 subunit alpha (Rattus norvegicus) (UniProt P04774). Description: NVS_IC_rNaCh_site2: NovaScreen (NVS) Ion Channel Assay for rat Sodium Channel, Site 2 (NaCh) (AID 2283322).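 Note: hit means loss of radioligand binding signal relative to DMSO so AC50 marks displacement.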 The method in brief:
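Initial duplicate single-point testing at 25 uM, followed by concentration-response runs for actives. Binding of radioligand to rat forebrain membranes quantified after 1 h via filter-based radiodetection.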

The target of assay [4] is rat Glutamate, AMPA Site (AMPA), Gria1 (gene 50592) (UniProt P19490). Description: NVS_LGIC_rAMPA: NovaScreen (NVS) Ligand-Gated Ion Channel Assay for rat Glutamate, AMPA Site (AMPA) (AID 2283324). Summed up: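 Screening at 25 uM in duplicate preceded concentration series reaching 50 uM for qualifying compounds. Radioligand displacement on rat forebrain membranes, 1 h, filter-based scintillation readout; reduced binding relative to DMSO.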

For assay [5], the target named is human Peripheral-type Benzodiazepine Receptor (PBR), TSPO (gene 706) (UniProt P30536). The assay is described as follows: NVS_MP_hPBR: NovaScreen (NVS) Membrane Protein Assay for human Peripheral-type Benzodiazepine Receptor (PBR) (AID 2283331).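 Note: hits reduce radioligand binding relative to DMSO baseline.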 Summed up: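 Cell-free binding to human colonic membrane preparations measured by filter-based scintillation counting after 1 h. Compounds first run at 25 uM in duplicate, then concentration series for actives; signal loss against DMSO baseline.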

Assay [6] can be described thus: NVS_IC_rCaBTZCHL: NovaScreen (NVS) Ion Channel Assay for Calcium Channel, Type L, Benzothiazepine Site (CaBTZCHL) (AID 2283337). Summed up:
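Rat cortical membrane preparation incubated 1.5 h with compound and benzothiazepine-site radioligand; loss of filter-bound counts versus DMSO marks displacement. Initial duplicate testing at 25 uM, actives followed up in concentration series.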

Assay [7] addresses rat Peripheral-type Benzodiazepine Receptor (PBR), Tspo (gene 24230) (UniProt P16257). The assay is described as follows: NVS_MP_rPBR: NovaScreen (NVS) Membrane Protein Assay for rat Peripheral-type Benzodiazepine Receptor (PBR) (AID 2283335). The method in brief:
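Competitive displacement of specific radioligand from rat kidney membrane PBR, read by filtration and scintillation after 1 h. Compounds first tested at 25 uM in duplicate, then in concentration series; signal loss relative to DMSO.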

The target of assay [8] is human Androgen Receptor (AR), AR (gene 367) (UniProt P10275). The assay is described as follows: NVS_NR_hAR: NovaScreen (NVS) Nuclear Receptor Binding Assay for human Androgen Receptor (AR) (AID 2283332). Summed up: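 Radioligand competitive binding, scintillation read-out, in cell-free extract from LnCAP, measured 20 h after dosing. Screened first in duplicate at 25 uM, then concentration series for actives; activity fitted against DMSO.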

In assay [9] the target is rat Glycine Receptor, Strychnine-sensitive (GlyRStrySens), Glra1 (gene 25674) (UniProt P07727). The assay is described as follows: NVS_LGIC_rGlyRStrySens: NovaScreen (NVS) Ligand-Gated Ion Channel Assay for rat Glycine Receptor, Strychnine-sensitive (GlyRStrySens) (AID 2283341). The method in brief:
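Radioligand displacement on rat spinal cord membranes, 1 hr, filter scintillation read-out. Single-concentration duplicate screen at 25 uM; chemicals meeting threshold (e.g., 30% inhibition) rerun in concentration-response up to 50 uM. Loss of binding fitted versus DMSO.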

The target in assay [10] is human Serotonin, 5-Hydroxytryptamine Receptor 3 (5HT3), HTR3A (gene 3359) (UniProt P46098). The assay is described as follows: NVS_LGIC_h5HT3: NovaScreen (NVS) Ligand-Gated Ion Channel Assay for human Serotonin, 5-Hydroxytryptamine Receptor 3 (5HT3) (AID 2283325). Summed up: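 Initially tested at 25 uM in duplicate, then up to 50 uM in concentration-response for actives, compounds competed with a radioligand for HEK293-derived human 5-HT3 receptor. Bound counts were measured by filtration and scintillation at 1 h; loss of signal versus DMSO.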

In assay [11] the target is Glutamate receptor ionotropic, kainate 1 (Rattus norvegicus) (UniProt P22756). Description: NVS_IC_rKAR: NovaScreen (NVS) Ion Channel Assay for rat Kainic Acid Receptors (KAR) (AID 2283334; active = hit-call score of the fitted dose curve at least 0.9, where 1 is the maximum; inactive = score below 0.9). The method in brief:
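Rat forebrain membrane preparation incubated 1 h with radioligand and test chemical; bound signal read by filtration and scintillation. Single-concentration screen at 25 uM, then concentration series to 50 uM maximum.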

The target of assay [12] is rat Gamma-Aminobutyric Acid Type A Receptor, Non-Selective (GABAR-NonSelective), Gabra1 (gene 29705) (UniProt P62813). Description: NVS_LGIC_rGABAR_NonSelective: NovaScreen (NVS) Ligand-Gated Ion Channel Assay for rat Gamma-Aminobutyric Acid Type A Receptor, Non-Selective (GABAR-NonSelective) (AID 2283326). Summed up:
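Compounds were first screened in duplicate at 25 uM, with actives run as singleton concentration series (max 50 uM). Binding of a radioligand to rat whole-brain GABA-A preparation was measured by filtration and scintillation counting after 1 h, DMSO baseline.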

For assay [13], the target named is Voltage-gated inwardly rectifying potassium channel KCNH2 (Homo sapiens) (UniProt Q12809). The assay is described as follows: NVS_IC_hKhERGCh: NovaScreen (NVS) Ion Channel Assay for human Potassium Channel ERG (KhERGCh) (AID 2283333). Summed up:
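Membranes from CHO cells expressing human ERG; displacement of radioligand measured by filtration and scintillation after 0.75 h. Single-concentration duplicate screen at 25 uM, then concentration-response for actives; DMSO baseline.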

The target of assay [14] is bovine Gamma-Aminobutyric Acid Type A Receptor BDZ, alpha 1 site (GABARa1), GABRA1 (gene 780973) (UniProt P08219). Description: NVS_LGIC_bGABARa1: NovaScreen (NVS) Ligand-Gated Ion Channel Assay for bovine Gamma-Aminobutyric Acid Type A Receptor BDZ, alpha 1 site (GABARa1) (AID 2283321). The method in brief:
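Bovine cortex membrane preparation, benzodiazepine site on GABA-A alpha1; specific radioligand displacement read after 0.75 h by filtration and scintillation. Screen at 25 uM, then singleton titrations up to 50 uM; DMSO baseline.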

For assay [15], the target named is bovine Gamma-Aminobutyric Acid Type A Receptor BDZ, alpha 5 site (GABARa5), GABRA5 (gene 523515) (UniProt Q08E50). Description: NVS_LGIC_bGABARa5: NovaScreen (NVS) Ligand-Gated Ion Channel Assay for bovine Gamma-Aminobutyric Acid Type A Receptor BDZ, alpha 5 site (GABARa5) (AID 2283323). The method in brief: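 Tested first in duplicate at a single 25 uM, with hits re-run in concentration series to a 50 uM maximum. Bovine hippocampal membranes; specific radioligand displacement measured by filter scintillation counting 1 hr post-dose.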

For assay [16], the target named is rat Thyrotropin Releasing Hormone Receptor (TRH), Trhr (gene 25570) (UniProt Q01717). The assay is described as follows: NVS_GPCR_rTRH: NovaScreen (NVS) G Protein-Coupled Receptor Assay for rat Thyrotropin Releasing Hormone Receptor (TRH) (AID 2283329).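 Note: hit means lower bound tracer signal versus DMSO baseline.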 Summed up:
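Rat forebrain membrane prep, radioligand displacement, filter scintillation readout at 4 h. Single conc 25 uM, duplicate; actives retested as concentration series. DMSO = negative control/baseline.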

Assay [17] deals with Small conductance calcium-activated potassium channel protein 1 (Rattus norvegicus) (UniProt P70606). Description: NVS_IC_rKCaCh: NovaScreen (NVS) Ion Channel Assay for rat Potassium Channel, Ca2+ Act., VI (KCaCh) (AID 2283336). Summed up:
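Filter-based scintillation counting of radioligand bound to rat forebrain membrane preparations, measured 1 h after compound addition. Primary screen used 25 uM in duplicate, with concentration-response follow-up; signal decrease relative to DMSO marks activity.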

Assay [18] addresses rat Gamma-Aminobutyric Acid Type A Receptor BDZ, alpha 6 site (GABARa6), Gabra6 (gene 29708) (UniProt P30191). Description: NVS_LGIC_rGABARa6: NovaScreen (NVS) Ligand-Gated Ion Channel Assay for rat Gamma-Aminobutyric Acid Type A Receptor BDZ, alpha 6 site (GABARa6) (AID 2283339). The method in brief:
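Actives from a 25 uM duplicate screen were retested in concentration series (max 50 uM). Specific radioligand displacement from rat cerebellar membranes was counted by filter-based scintillation at 1 h; DMSO served as baseline.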

Assay [19] addresses human Constitutive Androstane Receptor (CAR), NR1I3 (gene 9970) (UniProt Q14994). Description: NVS_NR_hCAR_Agonist: NovaScreen (NVS) Nuclear Receptor Binding Assay for human Constitutive Androstane Receptor Agonism (CAR) (AID 2283328). Summed up: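 Actives from a 25 uM duplicate screen were retested in singleton concentration series to 50 uM max. Biochemical TR-FRET assay on extracted CAR protein measured 1 h post-dose, with signal increase over DMSO control.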

SMILES strings stand for the structures. Several values for one entry are separate records, joined by “and”; a condition that tells them apart may be missing. Equal values may be shown once. Records with an inconclusive call do not appear. Activity calls are given as the source filed them. Rule for the calls, unless noted: active = hit-call score of the fitted dose curve at least 0.9, where 1 is the maximum; inconclusive = response in the unintended direction; inactive = score below 0.9.

rat Glutamate, AMPA Site (AMPA), Gria1 (gene 50592), sequence (P19490 whole entry, looked up): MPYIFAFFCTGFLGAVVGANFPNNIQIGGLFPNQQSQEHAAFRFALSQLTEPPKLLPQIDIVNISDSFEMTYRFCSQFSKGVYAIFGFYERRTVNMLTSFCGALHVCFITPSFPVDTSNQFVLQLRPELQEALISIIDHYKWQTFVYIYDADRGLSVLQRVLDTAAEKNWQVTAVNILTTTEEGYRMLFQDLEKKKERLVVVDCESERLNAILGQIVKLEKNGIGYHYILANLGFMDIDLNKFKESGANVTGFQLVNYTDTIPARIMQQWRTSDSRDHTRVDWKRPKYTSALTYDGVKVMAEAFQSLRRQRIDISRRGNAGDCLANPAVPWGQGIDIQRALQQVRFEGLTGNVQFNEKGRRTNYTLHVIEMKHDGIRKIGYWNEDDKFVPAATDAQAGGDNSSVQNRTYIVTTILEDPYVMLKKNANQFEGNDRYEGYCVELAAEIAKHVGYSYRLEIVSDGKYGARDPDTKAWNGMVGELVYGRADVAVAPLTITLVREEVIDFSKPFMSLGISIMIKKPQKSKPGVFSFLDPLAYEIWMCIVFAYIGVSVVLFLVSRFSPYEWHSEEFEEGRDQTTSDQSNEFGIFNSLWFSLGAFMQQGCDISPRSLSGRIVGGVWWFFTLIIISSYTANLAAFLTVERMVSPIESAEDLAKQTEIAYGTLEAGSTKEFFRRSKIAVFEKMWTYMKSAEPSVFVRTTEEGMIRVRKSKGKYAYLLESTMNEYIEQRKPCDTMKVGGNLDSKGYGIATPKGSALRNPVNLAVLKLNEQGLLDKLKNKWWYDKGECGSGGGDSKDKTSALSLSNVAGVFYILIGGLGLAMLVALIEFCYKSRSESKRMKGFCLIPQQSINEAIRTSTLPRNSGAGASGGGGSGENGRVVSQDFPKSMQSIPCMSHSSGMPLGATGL
human Androgen Receptor (AR), AR (gene 367), sequence (P10275 whole entry, looked up): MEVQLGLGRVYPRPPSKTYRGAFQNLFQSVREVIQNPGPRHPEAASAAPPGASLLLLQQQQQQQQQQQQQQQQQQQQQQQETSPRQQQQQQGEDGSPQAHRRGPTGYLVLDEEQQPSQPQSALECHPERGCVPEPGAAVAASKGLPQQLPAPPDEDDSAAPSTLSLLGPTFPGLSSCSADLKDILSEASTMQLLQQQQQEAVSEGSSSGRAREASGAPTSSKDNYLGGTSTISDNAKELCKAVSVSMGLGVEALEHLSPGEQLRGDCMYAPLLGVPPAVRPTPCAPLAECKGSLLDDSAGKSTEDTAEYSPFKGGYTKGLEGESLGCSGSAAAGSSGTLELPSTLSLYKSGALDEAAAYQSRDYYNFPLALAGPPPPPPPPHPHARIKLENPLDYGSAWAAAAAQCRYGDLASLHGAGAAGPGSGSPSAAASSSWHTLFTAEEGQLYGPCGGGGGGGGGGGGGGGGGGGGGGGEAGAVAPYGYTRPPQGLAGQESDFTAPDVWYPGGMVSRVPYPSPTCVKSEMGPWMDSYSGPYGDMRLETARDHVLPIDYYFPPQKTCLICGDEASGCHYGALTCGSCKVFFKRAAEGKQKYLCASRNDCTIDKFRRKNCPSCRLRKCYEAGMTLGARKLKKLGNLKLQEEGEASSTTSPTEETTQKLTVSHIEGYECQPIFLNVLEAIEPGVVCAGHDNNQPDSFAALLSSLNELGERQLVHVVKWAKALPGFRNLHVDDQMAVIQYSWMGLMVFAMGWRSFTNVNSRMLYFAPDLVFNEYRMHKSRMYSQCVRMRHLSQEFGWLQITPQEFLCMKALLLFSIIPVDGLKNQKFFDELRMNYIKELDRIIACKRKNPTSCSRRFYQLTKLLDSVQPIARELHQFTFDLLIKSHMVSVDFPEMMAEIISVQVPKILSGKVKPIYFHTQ
bovine Gamma-Aminobutyric Acid Type A Receptor Agonist (GABAR Agonist), GABRA1 (gene 780973), sequence (P08219 whole entry, looked up): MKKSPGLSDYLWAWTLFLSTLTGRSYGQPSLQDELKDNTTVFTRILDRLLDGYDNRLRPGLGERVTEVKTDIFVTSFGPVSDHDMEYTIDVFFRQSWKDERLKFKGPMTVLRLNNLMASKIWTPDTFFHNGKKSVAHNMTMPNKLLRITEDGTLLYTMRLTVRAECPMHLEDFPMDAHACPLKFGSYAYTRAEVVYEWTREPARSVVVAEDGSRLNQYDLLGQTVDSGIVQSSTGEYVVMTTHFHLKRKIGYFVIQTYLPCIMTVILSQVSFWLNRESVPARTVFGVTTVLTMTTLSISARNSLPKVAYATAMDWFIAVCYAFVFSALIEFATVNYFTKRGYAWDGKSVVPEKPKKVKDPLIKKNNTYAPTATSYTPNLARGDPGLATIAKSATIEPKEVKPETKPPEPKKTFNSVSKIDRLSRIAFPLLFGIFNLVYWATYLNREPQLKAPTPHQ
human Serotonin, 5-Hydroxytryptamine Receptor 3 (5HT3), HTR3A (gene 3359), sequence (P46098 whole entry, looked up): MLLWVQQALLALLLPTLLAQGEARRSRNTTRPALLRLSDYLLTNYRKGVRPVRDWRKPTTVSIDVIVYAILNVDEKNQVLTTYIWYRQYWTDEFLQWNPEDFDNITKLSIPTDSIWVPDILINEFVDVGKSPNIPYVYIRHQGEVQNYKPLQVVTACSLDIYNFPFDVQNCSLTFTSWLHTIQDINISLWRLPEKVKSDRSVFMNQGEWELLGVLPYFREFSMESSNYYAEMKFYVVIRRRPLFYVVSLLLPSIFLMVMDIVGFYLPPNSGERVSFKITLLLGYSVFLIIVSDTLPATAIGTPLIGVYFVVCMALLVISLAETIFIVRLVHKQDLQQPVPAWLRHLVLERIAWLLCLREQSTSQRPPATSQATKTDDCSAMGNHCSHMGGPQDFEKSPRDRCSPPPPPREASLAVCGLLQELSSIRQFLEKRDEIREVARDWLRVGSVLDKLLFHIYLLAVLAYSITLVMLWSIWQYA
Voltage-gated inwardly rectifying potassium channel KCNH2 (Homo sapiens), sequence (Q12809 whole entry, looked up): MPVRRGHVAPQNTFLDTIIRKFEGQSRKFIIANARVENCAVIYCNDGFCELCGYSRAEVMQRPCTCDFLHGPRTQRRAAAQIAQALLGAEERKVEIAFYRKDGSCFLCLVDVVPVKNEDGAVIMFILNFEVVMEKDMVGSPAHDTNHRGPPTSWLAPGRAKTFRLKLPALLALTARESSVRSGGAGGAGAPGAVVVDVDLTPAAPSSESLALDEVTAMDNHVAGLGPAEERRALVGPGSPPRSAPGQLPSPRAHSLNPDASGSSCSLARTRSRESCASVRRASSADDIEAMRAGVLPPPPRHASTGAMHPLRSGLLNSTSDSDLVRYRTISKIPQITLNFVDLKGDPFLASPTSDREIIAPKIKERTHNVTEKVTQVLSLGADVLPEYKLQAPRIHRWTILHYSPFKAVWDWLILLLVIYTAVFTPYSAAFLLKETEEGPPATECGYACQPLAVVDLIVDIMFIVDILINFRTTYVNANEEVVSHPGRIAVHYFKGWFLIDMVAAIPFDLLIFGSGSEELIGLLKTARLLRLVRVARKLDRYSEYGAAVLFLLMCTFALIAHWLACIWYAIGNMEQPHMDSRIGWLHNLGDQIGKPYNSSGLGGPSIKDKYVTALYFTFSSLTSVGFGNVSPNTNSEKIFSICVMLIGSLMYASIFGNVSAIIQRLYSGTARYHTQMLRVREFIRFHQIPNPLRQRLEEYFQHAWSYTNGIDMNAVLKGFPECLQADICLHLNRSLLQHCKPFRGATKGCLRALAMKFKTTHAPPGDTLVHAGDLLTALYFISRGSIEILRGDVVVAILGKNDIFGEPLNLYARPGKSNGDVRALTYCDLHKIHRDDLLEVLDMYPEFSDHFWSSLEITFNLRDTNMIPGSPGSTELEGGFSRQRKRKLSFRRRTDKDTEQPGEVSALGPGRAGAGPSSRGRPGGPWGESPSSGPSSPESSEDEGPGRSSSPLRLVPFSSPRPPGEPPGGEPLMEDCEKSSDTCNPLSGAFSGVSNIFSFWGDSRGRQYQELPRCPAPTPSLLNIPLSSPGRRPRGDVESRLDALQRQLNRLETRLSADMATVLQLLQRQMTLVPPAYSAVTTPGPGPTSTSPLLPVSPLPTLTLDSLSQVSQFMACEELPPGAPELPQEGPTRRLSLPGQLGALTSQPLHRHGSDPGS
human Peripheral-type Benzodiazepine Receptor (PBR), TSPO (gene 706), sequence (P30536 whole entry, looked up): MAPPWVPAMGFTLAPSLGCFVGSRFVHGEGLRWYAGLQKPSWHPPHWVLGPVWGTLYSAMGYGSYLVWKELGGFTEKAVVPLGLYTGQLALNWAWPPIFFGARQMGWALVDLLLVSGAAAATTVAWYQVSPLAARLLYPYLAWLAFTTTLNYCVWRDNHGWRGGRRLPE
rat Peripheral-type Benzodiazepine Receptor (PBR), Tspo (gene 24230), sequence (P16257 whole entry, looked up): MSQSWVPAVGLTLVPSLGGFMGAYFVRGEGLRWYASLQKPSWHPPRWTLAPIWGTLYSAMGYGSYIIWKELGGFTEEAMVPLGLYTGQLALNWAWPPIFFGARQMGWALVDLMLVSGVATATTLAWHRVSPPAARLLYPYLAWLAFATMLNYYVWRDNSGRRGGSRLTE
rat Gamma-Aminobutyric Acid Type A Receptor, Non-Selective (GABAR-NonSelective), Gabra1 (gene 29705), sequence (P62813 whole entry, looked up): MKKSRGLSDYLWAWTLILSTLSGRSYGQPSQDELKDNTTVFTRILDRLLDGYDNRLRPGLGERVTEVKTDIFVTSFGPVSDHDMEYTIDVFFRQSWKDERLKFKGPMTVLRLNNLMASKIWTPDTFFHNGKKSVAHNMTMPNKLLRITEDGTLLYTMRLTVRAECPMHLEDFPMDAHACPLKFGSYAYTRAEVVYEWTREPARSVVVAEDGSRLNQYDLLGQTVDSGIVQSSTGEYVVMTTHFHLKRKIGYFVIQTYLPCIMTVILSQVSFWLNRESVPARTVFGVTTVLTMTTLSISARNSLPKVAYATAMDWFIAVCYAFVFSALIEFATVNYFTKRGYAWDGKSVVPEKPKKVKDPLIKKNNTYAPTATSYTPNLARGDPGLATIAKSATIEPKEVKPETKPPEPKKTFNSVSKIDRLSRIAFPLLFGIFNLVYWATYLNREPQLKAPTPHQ
bovine Gamma-Aminobutyric Acid Type A Receptor BDZ, alpha 1 site (GABARa1), GABRA1 (gene 780973), sequence (P08219 whole entry, looked up): as the sequence (P08219 whole entry, looked up) above

With `C=CCc1ccc2c(c1)OCO2`, the result in assay [1] was inactive.
As to `[Cl-].[Cl-].[Hg+2]`, the concentration at half-maximal activity (AC50) in assay [2] is 16.8 µM (active).
As for `CCCCCCCCn1sccc1=O`, the half-maximal activity concentration (AC50) in [2] is 18 µM (active); in assay [3] it was 31.5 µM (active); in assay [5], 1.24 µM (active); in [6], 34.2 µM (active). Besides, in assay [4], the result was inactive.
On to `CC(C)COC(=O)c1ccccc1C(=O)OCC(C)C`, for which the molecule was classed as inactive in assay [5] and in assay [7].
As to `Nc1ccc(Cl)cc1N`, the molecule was classed as inactive in [8].
In the case of `CCC12COCN1COC2`, the molecule was called inactive in [1].
Consider `Nc1ccc(Cc2ccc(N)cc2)cc1`, for which the molecule was called inactive in assay [9].
Consider `CC(C)N(Cc1ccccc1)C(=O)C(C)(C)C`, for which, in [10], the molecule was classed as inactive.
Regarding `C1=Cc2cccc3cccc1c23`, in assay [11], the result was inactive.
Turning to `c1ccc(NNc2ccccc2)cc1`, the result in assay [4] was inactive.
On to `CCOc1cccc(C2(N3CCN(c4ccccc4)CC3)CCC(C)CC2)c1` (centres undefined), for which the outcome in assay [11] was inactive.
With `CCC(C)c1ccc(O)cc1` (centres undefined), the result in assay [12] was inactive.
In the case of `CCC[CH2][Sn]([Cl])([CH2]CCC)[CH2]CCC`, the half-maximal activity concentration (AC50) in [2] was 11.6 µM (active); in assay [3], 17.7 µM (active); in assay [13] it was 4.03 µM (active); in [6], 16.2 µM (active). The outcome in assay [4] and in assay [1] was inactive.
For the molecule `C[C@]12C=CC3=C4CCC(=O)C=C4CC[C@H]3[C@@H]1CC[C@@H]2O`, the AC50 in [14] is 20.5 µM (active); in [15], 40.7 µM (active); in [8], 0.345 nM (active) and 9.04 nM (active). Further, the molecule was classed as inactive in [16] and in [17].
`Brc1ccc(Oc2ccccc2)cc1`: in assay [10], the result was inactive.
Turning to `Cc1ccc(N)c(N)c1`, the result in assay [14] and in assay [18] was inactive.
Turning to `Nc1ccc(N=Nc2ccccc2)cc1`, the AC50 was 11.4 µM (active) in assay [10] and 11 µM (active) in assay [7]. Moreover, the result in [12], in assay [19] and in assay [13] was inactive.
`CC(C)(C)OOC(C)(C)CCC(C)(C)OOC(C)(C)C`: the molecule was called inactive in [19].
As to `ClCCOCCCl`, the AC50 in assay [10] is 1.38 µM (active).
`CN(C)C(=O)Nc1ccc(Cl)cc1`: in assay [1], the molecule was called inactive.

In general, AC50 refers to the concentration giving half of the maximal activity seen.

These data come from PubChem BioAssay (EPA / NIEHS).
